Among all 16,000 compounds or so, about 5,100 (32%) were called active. Not shown: some 25% with an inconclusive outcome. The call rests on the fitted dose curve; in most records, active means well fitted curve in the direction sought with a large enough effect; inconclusive means small, poorly fitted or top-dose-only effect, or effect the other way; inactive means no such curve, though single readings can be large or run the other way. Some of the results follow.

A word on the AC50: it is the midpoint of the concentration-response curve, whichever way the signal moves.
On the % scale 0 is the no-effect control and ±100 the full control effect.

For the test, the target named is Cytochrome P450 3A4 (Homo sapiens) (UniProt P08684). The experiment in a line: Cytochrome panel assay with activity outcomes. The conditions noted are these: recombinant CYP, pro-luciferin dealkylation, luminescence, p450-cyp3a4; series mostly up to 57.1 µM; activity, negative = inhibition: at the top concentration. As for the experimental part: The P450 gene superfamily is involved in the metabolism and clearance of xenobiotics. This assay used various human CYP P450 isozymes to measure the dealkylation of various pro-luciferin substrates to luciferin. The luciferin is then measured by luminescence after the addition of a luciferase detection reagent. Pro-luciferin substrate concentration in the assay was equal to its KM for its CYP P450 isozyme. Inhibitors and some substrates limit the production of luciferin, and decrease measured luminescence.
Chain of Cytochrome P450 3A4 (Homo sapiens) (P08684 whole entry, looked up): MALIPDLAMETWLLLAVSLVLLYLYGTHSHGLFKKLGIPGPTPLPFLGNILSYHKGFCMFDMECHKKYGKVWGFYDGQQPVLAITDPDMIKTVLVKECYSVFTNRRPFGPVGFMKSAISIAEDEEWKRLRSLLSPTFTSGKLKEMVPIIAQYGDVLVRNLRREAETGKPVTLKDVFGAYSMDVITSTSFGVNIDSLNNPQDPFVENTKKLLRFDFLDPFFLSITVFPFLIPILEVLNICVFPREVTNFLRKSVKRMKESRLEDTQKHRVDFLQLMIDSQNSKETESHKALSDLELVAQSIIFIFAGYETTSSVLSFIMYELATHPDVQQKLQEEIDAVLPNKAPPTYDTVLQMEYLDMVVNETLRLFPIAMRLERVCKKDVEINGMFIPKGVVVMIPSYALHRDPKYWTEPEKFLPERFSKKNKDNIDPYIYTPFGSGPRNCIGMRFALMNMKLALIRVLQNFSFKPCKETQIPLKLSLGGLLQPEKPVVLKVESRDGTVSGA
NCGC Assay Protocol Summary:
1, Reagent, 2 uL, Isozyme and Pro-Luciferin
2, Library compounds, 23 nl, 40 uM to 0.24 nM dilution series
3, Controls, 23 nl, Isozyme specific inhibitor
4, Reagent, 2 uL, NADPH regeneration solution
5, Incubation time, 60 min, Isozyme specific temperature
6, Reagent, 4ul, Detection reagent
7, Incubation time, 20 min, Isozyme specific temperature
8, Detection, 1 sec, ViewLux luminescent read
The luciferase-based P450-GloTM Screening Systems were obtained from Promega (Madison, WI) for CYP 1A2 (V9770), CYP 2C9 (V9790), CYP2 C19 (V9880), CYP 2D6 (V9890), and CYP 3A4 Luciferin-PPXE (V9910) and were adapted for 1,536-well microplates and an automated protocol. The control compounds furafylline for 1A2 (F124), sulfaphenazole for CYP 2C9 (S0758), ketoconazole for CYP 2C19 (K1003), quinidine for 2D6 (Q3625), and ketoconazole for 3A4 (K1003) were purchased from Sigma Aldrich (St. Louis, MO). Recombinant P450 enzymes were obtained from baculovirus constructs expressed in insect cells (BD/Gentest).
Medium-binding white solid Kalypsys plates used. Mixtures kept on ice. 1A2: 10 nM 1A2, 100 uM Luc-ME, 100 mM KPO4; 2C9: 10 nM 2C9, 100 uM Luc-H, 25 mM KPO4; 2C19: 5 nM 2C19, 10 uM Luc-H EGE, 50 mM KPO4; 2D6: 5 nM 2D6, 30 uM Luc-ME EGE, 100 mM KPO4; 3A4: 10 nM, 25 uM Luc-PPXE. All amounts are reflected in their final concentration, working concentration is 2x.
NADPH regeneration solution: 1.3 mM NADP+, 3.3 mM glucose-6-phosphate, 3.3 mM MgCl2, 0.4 U/mL glucose-6-phosphate dehydrogenase for all isozymes, 200 mM KPO4 for 3A4. Mixture prepared at RT but kept on ice during automated run.
RT incubation in auxilliary plate hotel for 1A2, 2D6, and 3A4; 37C for 2C9 and 2C19.
Keywords: P450, CYP1A2, CYP2C19, CYP2C9, CYP2D6, CYP3A4, Luciferase, MLSMR, MLSCN, NIH Roadmap, qHTS, NCGC
In the case of `C[C@@H]1O[C@H](OC2[C@@H](O)[C@H](O)C(O)[C@H](O)[C@H]2O)[C@@H](N)C[C@@H]1N=C(N)C(=O)O` (some centres not stated), the “activity, negative = inhibition” value is 2.45% [at 11.4 µM] (inactive).
Consider `C[C@@]12CCC(=O)C=C1C=C[C@H]1[C@H]3CC[C@](O)(CCC(=O)O)[C@]3(C)CC[C@@H]12`, for which the “activity, negative = inhibition” value was -2.78% [at 25.6 µM] (inactive).
`NO`: the “activity, negative = inhibition” value is 4.33% (inactive).
`NS(=O)(=O)C[C-]1C=C[CH]([Sb-]([Cl])([Cl])([Cl])([Cl])[Cl])C=C1.c1ccncc1` (configuration not stated): the activity, negative = inhibition was 7.76% [at 11.4 µM] (inactive).
In the case of `COc1ccc2[nH]cc(CCN(C)C)c2c1`, the “activity, negative = inhibition” value was -11.1% (inactive).
With `N/C(=N\N=C/c1ccc(-c2ccc(O)c(C(=O)O)c2)o1)N[N+](=O)[O-]`, the “activity, negative = inhibition” value was -39.2% (inactive).
On to `NC(N)=NCCN=C(N)N`, for which the “activity, negative = inhibition” value was 0.983% [at 11.4 µM] (inactive).
For the compound `CCCCC1(CCCC)C(=O)NC(=Nc2cccc(C)c2)NC1=O`, the AC50 was 12.6 µM (active).
Regarding `Clc1ccc(C(c2ccc(Cl)cc2)n2cc[n+](C[C@@H](OCc3ccc(Cl)cc3Cl)c3ccc(Cl)cc3Cl)c2)cc1`, the AC50 was 15.8 µM (active).
For the compound `CC[N+](CC)(CCCNC1=CC(=O)C(NCCC[N+](CC)(CC)Cc2ccccc2)=CC1=O)Cc1ccccc1`, the “activity, negative = inhibition” value is -14% (inactive).
Consider `C[C@]1(O)CC[C@H]2[C@@H]3[C@@H](O)CC4=CC(=O)CC[C@@]4(C)[C@H]3CC[C@]21C`, for which the “activity, negative = inhibition” value is -2.12% [at 11.4 µM] (inactive).
Take `CC[C@@H]1CN2CCc3cc(OC)c(OC)cc3[C@H]2C[C@@H]1C[C@@H]1NCCc2cc(O)c(OC)cc21`: the activity, negative = inhibition is 2.41% [at 25.6 µM] (inactive).
As for `CCCN1CCO[C@@H]2c3cc(O)ccc3OC[C@H]21`, the “activity, negative = inhibition” value is -26% (inactive).
For `C[N+](C)(C)CC(=O)O`, the “activity, negative = inhibition” value was -1.03% (inactive).
In the case of `C[C@@H]1Cc2cc3c(cc2C(c2ccc(N)cc2)=NN1)OCO3`, the AC50 is 2.51 µM (active).
With `O=C(NCP(=O)(O)O)c1cccnc1`, the activity, negative = inhibition was -14.3% [at 11.4 µM] (inactive).
Still for that read-out and setting: next, `COc1cc2c(cc1OC)[C@@]13CCN4CC5=CCO[C@H](CC(=O)O)[C@@H]([C@H]1N2)[C@H]5C[C@H]43`: -10.2% [at 11.4 µM] (inactive).
Take `c1ccc2c(c1)Sc1ccccc1N2C[C@H]1CN2CCC1CC2`: the activity, negative = inhibition was -6.51% [at 11.4 µM] (inactive).
Consider `O=C(CCCN1CCC(n2c(=O)[nH]c3ccccc32)CC1)c1ccc(F)cc1`, for which the “activity, negative = inhibition” value was -10.2% [at 25.6 µM] (inactive).
As for `C/C=C(\C)C(=O)O[C@@H]1C(C)=C2[C@H]([C@@H]1OC(=O)CCCCCCC)[C@@](C)(OC(C)=O)C[C@@H](OC(=O)CCC)[C@@]1(O)[C@H]2OC(=O)[C@]1(C)O`, the concentration at half-maximal activity (AC50) is 3.98 µM (active).
`C[C@@H](Cc1ccccc1)NCCC(c1ccccc1)c1ccccc1`: the activity, negative = inhibition was -15.2% [at 25.6 µM] (inactive).
With `CCCc1nc2ccccc2c(=O)n1-c1ccc(OC)cc1`, the AC50 is 15.8 µM (active).
In the case of `Cc1ccc2c(c1)C1CN(C)CCC1N2C(=O)Nc1cccc(Cl)c1` (configuration not stated), the activity, negative = inhibition result was “inactive”.
Same read-out and setting: next, `O=[N+]([O-])c1ccc(N2CCNCC2)cc1NCC1CCCO1` (configuration not stated): -16.8% (inactive); `c1ccc2nc(N3CCNCC3)ccc2c1`: -13.8% [at 25.6 µM] (inactive); `CNCCc1cnc[nH]1`: -27.6% (inactive).
On to `CCC(CC)C(=O)NC1CCSC1=O` (configuration not stated), for which the “activity, negative = inhibition” value was 10.8% (inactive).

Values taken from PubChem BioAssay AID1851 (National Center for Advancing Translational Sciences (NCATS), 2009).
